# Data taken from PubChem BioAssay AID628 (Vanderbilt High Throughput Screening Facility, 2007).
# The whole screen tested about 64,000 compounds, of which about 2,200 (3.4%) were called active.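 Rule for the calls: active = calcium fluorescence response, raw or row-and-column corrected B-score, differing from the plate sample mean either way at a set confidence level, mostly lower; inactive = the rest.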 What follows is part of a selection rich in actives, with near analogues and random picks from the rest.
# Molecular target: Muscarinic acetylcholine receptor M1 (Rattus norvegicus) (UniProt P08482)
# Assay: blocks the rat M1 muscarinic receptor response to acetylcholine (AID 628)
# Conditions: CHO-M1 cells, Fluo-4 calcium, ACh EC80 antagonist mode; at 10 µM; stronger effect = lower value
# Sequence of Muscarinic acetylcholine receptor M1 (Rattus norvegicus) (P08482 whole entry, looked up): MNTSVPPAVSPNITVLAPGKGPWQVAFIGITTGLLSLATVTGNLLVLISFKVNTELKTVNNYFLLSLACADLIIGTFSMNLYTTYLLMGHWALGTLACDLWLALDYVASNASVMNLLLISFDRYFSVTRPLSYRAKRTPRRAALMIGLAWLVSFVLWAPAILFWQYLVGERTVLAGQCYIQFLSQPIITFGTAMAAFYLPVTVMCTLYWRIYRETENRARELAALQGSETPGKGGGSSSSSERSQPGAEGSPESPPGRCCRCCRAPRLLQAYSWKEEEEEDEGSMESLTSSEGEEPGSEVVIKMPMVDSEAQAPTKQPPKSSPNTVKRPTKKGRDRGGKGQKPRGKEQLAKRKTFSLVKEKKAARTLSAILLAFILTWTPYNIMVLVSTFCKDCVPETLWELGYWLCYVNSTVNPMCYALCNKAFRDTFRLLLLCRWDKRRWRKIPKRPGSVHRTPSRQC
row,SMILES,B-score
1,CC(=O)c1c(N)n(C)c(=O)n(C)c1=O,0.343 (inactive)
2,CCOc1cc(C(=S)N2CCOCC2)ccc1O,-0.148 (inactive)
3,COC(=O)c1cc(OC)c(OC)cc1NC(=O)C1CCCO1 (stereo not given),-0.418 (inactive)
4,C=CCn1c(=S)[nH]c2nc3c(cc2c1=O)COC(C)(C)C3,-2.69 (active)
5,N#CC1=C(N)Oc2n[nH]c(CSc3ccccc3)c2C12C(=O)Nc1ccccc12 (stereo not given),2.72 (active)
6,CCOC(=O)C1=C(CC)Nc2ccccc2N=C1NC(=O)c1cccc(S(=O)(=O)N2CCCC2)c1,-3.22 (active)
7,COc1ccc(OC)c(C(=O)c2coc3ccc(OC)cc23)c1,-1.32 (inactive)
8,CCOc1ccc(C2C(C(=O)NC)=C(C)Nc3nc4ccccc4n32)cc1OC (stereo not given),-3.24 (active)
9,O=c1ccc2cc(S(=O)(=O)N3CCN(c4ccccc4)CC3)ccc2o1,3.23 (active)
10,CCOC(=O)CNC(=O)CSc1nnnn1-c1cc(C)ccc1C,0.408 (inactive)
11,CCn1c(=N)c(C(=O)NCCCOC)cc2c(=O)n3cccc(C)c3nc21,-0.808 (inactive)
12,CC(=O)Nc1cccc(NC(=O)c2c(-c3ccccc3)noc2C)c1,0.424 (inactive)
13,CCc1ccc(N2CC(C(=O)NC3=NCCS3)CC2=O)cc1 (stereo not given),-0.382 (inactive)
14,CC(NC(=O)Nc1ccccc1)c1ccccc1 (stereo not given),0.2 (inactive)
15,COc1ccccc1NC(=O)C1=C(C)Nc2nnnn2C1c1cccc(Br)c1 (stereo not given),0.285 (inactive)
16,COC(=O)Cc1cc(=O)n(-c2nc3ccccc3s2)[nH]1,0.181 (inactive)
17,Cc1ccc(-c2nn(-c3ccccc3)cc2CN(Cc2ccccc2)C(=O)CCC(=O)O)o1,-0.258 (inactive)
18,CC1(C)NC(=O)N(CCOc2cccc(Oc3ccccc3)c2)C1=O,-0.997 (inactive)
19,Cc1ccc(C(=O)NC2CC(C)(C)NC(C)(C)C2)c(C)c1,0.35 (inactive)
20,CCOC(=O)c1c(C)[nH]c(C(=O)COc2ccc3c(c2)OCO3)c1C,-0.104 (inactive)

row,SMILES,B-score
1,O=C(CS(=O)(=O)c1cn(Cc2ccc(Cl)cc2)c2ccccc12)N1CCOCC1,0.274 (inactive)
2,Cc1cc(NC(=O)COn2nnc3ccccc32)no1,-0.00408 (inactive)
3,CC(C)OCCCNC(=O)C1CC(=O)N(C2CCCCCCC2)C1 (stereo not given),-0.0238 (inactive)
4,COC(=O)c1sc(NC(=O)c2ccc(OC)cc2OC)nc1C,0.124 (inactive)
5,Cc1ccc(S(=O)(=O)N2CCC(N3CCCCCC3)CC2)cc1,-0.781 (inactive)
6,N#CCCN1CCN(S(=O)(=O)c2ccc(S(=O)(=O)NC3CC3)cc2)CC1,-0.837 (inactive)
7,CN(CC(=O)NC1CCCCC1)S(=O)(=O)c1ccc(Br)s1,-1.64 (inactive)
8,COC(=O)CNC(=O)c1ccc2c(c1)S(=O)(=O)c1ccccc1C2=O,-0.0488 (inactive)
9,CCCc1nnc(NC(=O)CN2C(=O)c3ccccc3S2(=O)=O)s1,-0.485 (inactive)
10,CCCCC(CCC(=O)Nc1ccc(C(=O)OCC)cc1)C(=O)O (stereo not given),0.867 (inactive)
11,Cc1c(C(=O)N2CCOCC2)[nH]c2ccc(OCc3ccccc3)cc12,-2.27 (inactive)
12,Cc1cc(NC(=O)CCC2COc3ccccc3O2)no1 (stereo not given),-0.711 (inactive)
13,CCCCOC(=O)c1[nH]c(C)c(C(=O)OC)c1C,1.78 (active)
14,CCC(C(=O)OCCN(CC)CC)c1ccccc1 (stereo not given),-11.7 (active)
15,O=C1c2ccncc2C(=O)N1C1CCCCC1,-0.0556 (inactive)
16,Cc1noc(C)c1CSc1nnc2ccc3ccccc3n12,0.103 (inactive)
17,Cn1nc(-c2ccc(Cl)cc2)c2cc(C(=O)NCc3ccco3)sc21,0.443 (inactive)
18,CCN(CC)C(=O)CCC(=O)Nc1ccc(C(=O)OC)cc1,-0.0517 (inactive)
19,CCOC(=O)c1c(NC(=O)CSc2nnc(CN3CCOCC3)n2C)sc2c1CCCC2,-2.5 (active)
20,O=S(=O)(c1ccc(OCC(O)CN2CCN(c3ccccc3Cl)CC2)cc1)N1CCOCC1 (stereo not given),-1.73 (active)

row,SMILES,B-score
1,COC(=O)COc1ccc(S(=O)(=O)N2CCOCC2)cc1,0.524 (inactive)
2,Cc1ccc(Cn2c(NC(=O)c3ccco3)nc3ccccc32)cc1,0.141 (inactive)
3,CCOC(=O)c1c(C)[nH]c(C(=O)NCc2ccccc2OC)c1C,-0.312 (inactive)
4,COc1ccc(OC)c(NC(=O)Cn2c(=O)oc3ccccc32)c1,-0.343 (inactive)
5,O=C(CCN1C(=O)COc2ccccc21)NCCCN1CCN(c2ccc(F)cc2)CC1,-2.15 (active)
6,Nc1nnc(SCCN2C(=O)c3ccccc3S2(=O)=O)s1,2.64 (active)
7,COc1ccc(N2C(=O)CC(N3CCC(C(N)=O)CC3)C2=O)cc1 (stereo not given),-0.21 (inactive)
8,CC(C)C1C2=C(CC(C)(C)CC2=O)ON1c1ccccc1 (stereo not given),-0.269 (inactive)
9,OC1CN=C2Sc3ccccc3N2C1 (stereo not given),-0.000781 (inactive)
10,CCOC(=O)CSc1nc2sc3c(c2c(=O)[nH]1)CC(C)(C)OC3,1.04 (inactive)
11,CC(=O)Nn1cc2c(=O)n(C)c(=O)n(C)c2c1,0.526 (inactive)
12,Cc1c(CN2CCC(C)CC2)c(=O)n(-c2ccccc2)n1C,0.549 (inactive)
13,Cc1ccc(Nc2nc(CSc3nnnn3-c3ccccc3)cc(=O)[nH]2)cc1,-0.208 (inactive)
14,COc1ccc(S(=O)(=O)NC(CC(=O)NCc2ccccc2OC)c2ccco2)cc1 (stereo not given),-0.297 (inactive)
15,CC(C)(C)n1nnc(CCc2nnn(C(C)(C)C)n2)n1,0.866 (inactive)
16,CSC1=NCCN1C(=O)c1ccc(S(=O)(=O)N2CCOCC2)cc1,-0.648 (inactive)
17,COC(=O)c1ccc(NC(=O)C(C)N2C(=O)c3ccccc3C2=O)cc1 (stereo not given),0.608 (inactive)
18,CC[C@]1(O)C[C@@H]2CN(CCc3c([nH]c4ccccc34)[C@@](C(=O)OC)(c3cc4c(cc3OC)N(C)[C@H]3[C@@](O)(C(=O)OC)[C@H](OC(C)=O)[C@]5(CC)C=CCN6CC[C@]43[C@@H]65)C2)C1,-0.431 (inactive)
19,CCOC(=O)N1CCC(NC(=O)c2ccc3nc(N4CCOCC4)sc3c2)CC1,0.0825 (inactive)
20,COc1ccccc1OCCC(=O)OCC(=O)NC(=O)NC(C)(C)C,-0.989 (inactive)
